The campaign covered roughly 5,500 compounds. About 2,000 (36%) were called active. About 18% were inconclusive and are not listed. Rule as the data show it: active = normalized growth mostly below about 0.91 (no sharp cut-off); inconclusive = no clear call, values can overlap the other calls; inactive = mostly above about 0.92. This is one part of the list.
Experiment: chemical genetic growth profiling, strain panel (AID 1159580);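 also: tested at 20 µM; growth read once vehicle control cultures reached saturation at 30 °C; 1 = growth at the plate median or of vehicle wells; lower values mean less growth of the strain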
Settings: growth OD

Measured: normalized growth

C[C@]12CCC3c4ccc(O)cc4CCC3C1CCC2=O (stereo partly drawn)
active: S. cerevisiae deletion strains, locus YKR001C, strain vps1, hits give low values 0.854 | S. cerevisiae deletion strains, locus YLR039C, strain RIC1, hits give low values 0.56 | S. cerevisiae deletion strains, locus YLR262C, strain YPT6 (second series), hits give low values 0.609 | S. cerevisiae deletion strains, locus YLR262C, strain YPT6, hits give low values 0.558 | S. cerevisiae deletion strains, locus YLR320W, strain mms22, hits give low values 0.873 | S. cerevisiae deletion strains, locus YNL298W, strain CLA4, hits give low values 0.902 | S. cerevisiae deletion strains, locus YOR184W, strain ser1, hits give low values 0.714
inactive: S. cerevisiae deletion strains, locus YJR066W, strain TOR1, hits give low values 0.953 | S. cerevisiae deletion strains, locus YJR075W, strain HOC1, hits give low values 0.977 | S. cerevisiae deletion strains, locus YKL009W, strain mrt4, hits give low values 0.905 | S. cerevisiae deletion strains, locus YKL068W, hits give low values 1 | S. cerevisiae deletion strains, locus YKL085W, strain MDH1 (second series), hits give low values 1.02 | S. cerevisiae deletion strains, locus YKL085W, strain MDH1, hits give low values 1.02 | S. cerevisiae deletion strains, locus YKL160W, strain elf1, hits give low values 0.994 | S. cerevisiae deletion strains, locus YKR026C, strain gcn3, hits give low values 1.02 | S. cerevisiae deletion strains, locus YKR091W, strain srl3, hits give low values 1.02 | S. cerevisiae deletion strains, locus YLL001W, strain dnm1, hits give low values 1.05 | S. cerevisiae deletion strains, locus YLL026W, hits give low values 0.999 | S. cerevisiae deletion strains, locus YLL041C, strain sdh2, hits give low values 1.02 | S. cerevisiae deletion strains, locus YLR027C, strain aat2, hits give low values 0.973 | S. cerevisiae deletion strains, locus YLR058C, strain SHM2, hits give low values 0.97 | S. cerevisiae deletion strains, locus YLR102C, strain apc9, hits give low values 1 | S. cerevisiae deletion strains, locus YLR113W, strain HOG1, hits give low values 0.98 | S. cerevisiae deletion strains, locus YLR221C, strain rsa3, hits give low values 1 | S. cerevisiae deletion strains, locus YLR258W, strain gsy2, hits give low values 0.975 | S. cerevisiae deletion strains, locus YLR268W, strain sec22, hits give low values 0.976 | S. cerevisiae deletion strains, locus YLR330W, strain CHS5, hits give low values 1 | S. cerevisiae deletion strains, locus YLR342W, strain FKS1 (second series), hits give low values 0.882 | S. cerevisiae deletion strains, locus YLR342W, strain FKS1, hits give low values 1 | S. cerevisiae deletion strains, locus YLR357W, strain rsc2, hits give low values 1.04 | S. cerevisiae deletion strains, locus YLR370C, strain arc18, hits give low values 1.02 | S. cerevisiae deletion strains, locus YLR371W, strain rom2, hits give low values 1.02 | S. cerevisiae deletion strains, locus YLR384C, strain iki3, hits give low values 1.02 | S. cerevisiae deletion strains, locus YLR418C, strain cdc73, hits give low values 0.985 | S. cerevisiae deletion strains, locus YML016C, strain PPZ1, hits give low values 0.986 | S. cerevisiae deletion strains, locus YML032C, strain rad52, hits give low values 0.924 | S. cerevisiae deletion strains, locus YML120C, strain ndi1, hits give low values 1.03 | S. cerevisiae deletion strains, locus YML124C, strain tub3, hits give low values 1.02 | S. cerevisiae deletion strains, locus YMR058W, strain fet3, hits give low values 0.928 | S. cerevisiae deletion strains, locus YMR078C, strain ctf18, hits give low values 0.987 | S. cerevisiae deletion strains, locus YMR125W, strain sto1, hits give low values 1.06 | S. cerevisiae deletion strains, locus YMR129W, hits give low values 1.02 | S. cerevisiae deletion strains, locus YMR205C, strain PFK2, hits give low values 1.03 | S. cerevisiae deletion strains, locus YMR223W, strain ubp8, hits give low values 0.987 | S. cerevisiae deletion strains, locus YMR231W, strain pep5, hits give low values 0.993 | S. cerevisiae deletion strains, locus YMR307W, strain GAS1, hits give low values 0.797 | S. cerevisiae deletion strains, locus YNL067W, strain RPL9B, hits give low values 1 | S. cerevisiae deletion strains, locus YNL071W, strain lat1, hits give low values 0.937 | S. cerevisiae deletion strains, locus YNL183C, strain NPR1, hits give low values 0.936 | S. cerevisiae deletion strains, locus YNL209W, strain ssb2, hits give low values 1.02 | S. cerevisiae deletion strains, locus YNL233W, strain BNI4, hits give low values 0.976 | S. cerevisiae deletion strains, locus YNL248C, strain rpa49, hits give low values 0.956 | S. cerevisiae deletion strains, locus YNL250W, strain rad50, hits give low values 0.922 | S. cerevisiae deletion strains, locus YNL271C, strain bni1, hits give low values 0.966 | S. cerevisiae deletion strains, locus YNL307C, strain MCK1, hits give low values 0.96 | S. cerevisiae deletion strains, locus YNL322C, strain KRE1 (second series), hits give low values 1.05 | S. cerevisiae deletion strains, locus YNL322C, strain KRE1, hits give low values 1.01 | S. cerevisiae deletion strains, locus YNR049C, strain mso1, hits give low values 1.03 | S. cerevisiae deletion strains, locus YNR052C, strain pop2, hits give low values 0.917 | S. cerevisiae deletion strains, locus YOL006C, strain TOP1, hits give low values 0.838 | S. cerevisiae deletion strains, locus YOL012C, strain htz1 1.42 | S. cerevisiae deletion strains, locus YOL147C, strain pex11, hits give low values 1 | S. cerevisiae deletion strains, locus YOR001W, strain rrp6, hits give low values 0.946 | S. cerevisiae deletion strains, locus YOR061W, strain CKA2, hits give low values 0.969 | S. cerevisiae deletion strains, locus YOR069W, strain VPS5, hits give low values 1 | S. cerevisiae deletion strains, locus YOR070C, strain gyp1, hits give low values 0.997 | S. cerevisiae deletion strains, locus YOR080W, strain dia2, hits give low values 1.02 | S. cerevisiae deletion strains, locus YOR083W, strain WHI5, hits give low values 0.98 | S. cerevisiae deletion strains, locus YOR106W, strain vam3, hits give low values 1.02 | S. cerevisiae deletion strains, locus YOR136W, strain idh2, hits give low values 0.991 | S. cerevisiae deletion strains, locus YOR144C, strain elg1, hits give low values 0.999 | S. cerevisiae deletion strains, locus YOR231W, strain MKK1, hits give low values 0.969 | S. cerevisiae deletion strains, locus YOR265W, strain rbl2, hits give low values 1 | S. cerevisiae deletion strains, locus YOR270C, strain vph1, hits give low values 0.831 | S. cerevisiae deletion strains, locus YOR290C, strain snf2, hits give low values 0.941 | S. cerevisiae deletion strains, locus YOR316C, strain cot1, hits give low values 0.991 | S. cerevisiae deletion strains, locus YPL051W, strain arl3, hits give low values 0.934 | S. cerevisiae deletion strains, locus YPL055C, strain LGE1, hits give low values 0.863 | S. cerevisiae deletion strains, locus YPL078C, strain atp4, hits give low values 0.954 | S. cerevisiae deletion strains, locus YPL106C, strain sse1, hits give low values 1.03 | S. cerevisiae deletion strains, locus YPL240C, strain hsp82, hits give low values 1.01 | S. cerevisiae deletion strains, locus YPL256C, strain CLN2, hits give low values 1.02 | S. cerevisiae deletion strains, locus YPR119W, strain clb2, hits give low values 1 | S. cerevisiae deletion strains, locus YPR141C, strain kar3, hits give low values 1 | S. cerevisiae deletion strains, locus YPR163C, strain tif3, hits give low values 0.927 | S. cerevisiae deletion strains, locus YPR167C, strain met16, hits give low values 0.998 | S. cerevisiae deletion strains, strain wtn01, hits give low values 0.967 | S. cerevisiae strains, strain wild type, hits give low values 1
